Assay outcomes as filed in PubChem BioAssay.
Hits are enriched below; roughly 2.1% of the tested compounds scored in any of these assays.
EP2 modulator – EP2 receptor (human) modulation. P43116. EP2-expressing cells, cAMP HTRF FRET, PGE2 co-stimulation. induction, % at 25 µM. 260,000 compounds, 0.83% hits;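 active = compounds whose cAMP rise, as percent of the full-agonist control response, exceeds 60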;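 note: rat C6 glioma line stably carrying human EP2 under a CMV promoter; the protocol text gives 20 µM as final concentration; 100% = response of wells given 1 µM PGE2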
Target sequence (P43116 whole entry, looked up): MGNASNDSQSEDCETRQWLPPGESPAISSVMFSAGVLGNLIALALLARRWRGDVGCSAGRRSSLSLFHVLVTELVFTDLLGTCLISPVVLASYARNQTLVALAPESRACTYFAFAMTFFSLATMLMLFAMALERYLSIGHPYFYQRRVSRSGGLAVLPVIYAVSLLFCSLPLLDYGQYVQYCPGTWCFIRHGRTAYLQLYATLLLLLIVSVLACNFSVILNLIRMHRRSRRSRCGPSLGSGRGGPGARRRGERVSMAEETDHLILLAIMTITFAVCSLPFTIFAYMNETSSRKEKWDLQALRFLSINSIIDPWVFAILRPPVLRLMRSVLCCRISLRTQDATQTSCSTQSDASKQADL
Avidin bead fluor – avidin bead compound fluorescence profile; AID 1775; 220,000 compounds, 0.38% hits; fluorescence (KMESF) at 10 µM; Avidin beads, compound fluorescence 488/530 nm, flow cytometry; stronger effect = higher value; in the data active = fluorescence above about 47
GSH bead fluor – compound fluoresces at 488/530 nm on GSH beads | GSH beads flow cytometry, compound fluorescence 488/530 nm; stronger effect = higher value | fluorescence (KMESF) at 10 µM | 190,000 compounds, 0.25% hits; in the data active = fluorescence above about 89;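 note: glutathione beads carrying GST-tagged Bcl family fusion proteins plus one bare bead set; values are compound well signal with DMSO vehicle wells as background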
Efa HMGR inh – inhibitors of class II HMG-CoA reductase from Enterococcus faecalis; inhibition, % at 10 µM; purified E. faecalis HMGR, NADPH absorbance 340 nm kinetic; AID 1066; 190,000 compounds, 0.41% hits;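 active = inhibition above a set limit, the median over all tested compounds plus 3 SD, cut at about 9.5% in these data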;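 note: enzyme runs in reverse so mevalonate oxidation gives rising NADPH absorbance; 0% = complete reaction with DMSO and 100% = background rate lacking mevalonate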
PGE2 EP2 inh – blocks the human prostaglandin E2 receptor EP2; 260,000 compounds, 0.52% hits; C6 glioma cells expressing human EP2, cAMP TR-FRET; cells stimulated with saturating PGE2; P43116; AID 1422; inhibition, % at 25 µM;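 active = percent inhibition above 40 after rounding to a whole number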;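 note: rat C6 glioma host cells with rolipram phosphodiesterase inhibitor present; the protocol text gives 20 µM as final concentration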
The depositor's hits bear a star; ! = repeats disagree.

CC(C)[C@]1(O)[C@@H](OC(=O)c2ccc[nH]2)[C@@]2(O)[C@@]3(C)C[C@]4(O)O[C@@]5([C@H](O)[C@@H](C)CC[C@@]35O)[C@@]2(O)[C@@]41C was read as EP2 modulator 6 and PGE2 EP2 inh 51*.
Screening O=C(COc1ccc2ccccc2c1)N1CCN(CC2CC3C=CC2C3)CC1 (stereo unspecified) returned EP2 modulator -1, Avidin bead fluor 50*, GSH bead fluor 17, Efa HMGR inh -3 and PGE2 EP2 inh 11.
C[N+]1([O-])[C@@H]2CC(OC(=O)[C@@H](CO)c3ccccc3)C[C@H]1[C@H]1O[C@H]12 (stereo partly specified) was read as EP2 modulator 29 and PGE2 EP2 inh 49*.
For CO[C@H]1[C@H](O)[C@@H](O[C@@H]2[C@@H](Oc3cccc4c(O)c5c(=O)oc6ccc(C)c7c(=O)oc(c34)c5c67)O[C@@H](C)[C@H](O)[C@H]2O)O[C@@H](C)[C@@H]1O the results were EP2 modulator 8 and PGE2 EP2 inh 44*.
Screening COc1cccc(C2(NC(=O)c3cnn(C(C)C)c3)CCCC2)c1 returned EP2 modulator -14.
For O=c1oc2ccccc2c(O)c1C1c2ncccc2-c2c1c(=O)oc1ccccc21 (stereo unspecified) the results were EP2 modulator -4 and PGE2 EP2 inh 13.
c1ccc(-c2cc(-c3ccccc3)[n+](-c3ccccc3)c(-c3ccccc3)c2)cc1 was read as EP2 modulator -78, Avidin bead fluor 6 and PGE2 EP2 inh 64*.
For COc1ccc(C(=O)C23CN4CN(CN(C4)C2)C3)cc1 the results were EP2 modulator 10, Avidin bead fluor 51*, GSH bead fluor 10, Efa HMGR inh 1 and PGE2 EP2 inh 2.
O=C(O)C[C@@H]1NCc2cc3ccccc3nc21 was read as EP2 modulator -5 and PGE2 EP2 inh 15.
Screening COc1ccc(C[C@@H]2C(=O)N[C@H](C)C(=O)N(C)[C@@H]3C(=O)N(C)[C@@H](Cc4ccc(O)c(c4)Oc4ccc(cc4)[C@H]3O)C(=O)N[C@@H](C)C(=O)N[C@H](C)C(=O)N2C)cc1 returned EP2 modulator 27 and PGE2 EP2 inh 43*.
`Cc1ccccc1C(=O)NC(Oc1ccccc1)C(Cl)(Cl)Cl` (stereo unspecified) gave EP2 modulator 63*, Avidin bead fluor 3, GSH bead fluor 19, Efa HMGR inh -5 and PGE2 EP2 inh 5.
Screening CN(C)P(=O)(NC(=O)c1cccn1C)N(C)C returned EP2 modulator 19, Avidin bead fluor 14, GSH bead fluor 8, Efa HMGR inh -1 and PGE2 EP2 inh 7.
Screening C#CCOc1ccccc1CN1C2CCC1CC(O)(c1ccc(OC)cc1)C2 (stereo unspecified) returned EP2 modulator -14 and PGE2 EP2 inh 8.
For CNC(=S)N1CCn2cccc2C1c1cccnc1 (stereo unspecified) the results were EP2 modulator 17, Avidin bead fluor 21, GSH bead fluor 11, Efa HMGR inh 2 and PGE2 EP2 inh -3.
`O=C1NC(=O)C(=Cc2ccc(-c3ccccc3[N+](=O)[O-])o2)C(=O)N1` gave EP2 modulator -38, Avidin bead fluor 6 and PGE2 EP2 inh 16.
`CC[C@@H]1[C@@H]2Cc3ccc(O)cc3[C@@]1(CC)CCN2C` gave EP2 modulator 14 and PGE2 EP2 inh 52*.
For COc1ccc(C2(O)CC3CCC(C2)N3Cc2cc(OC)c(OC)cc2C)cc1 (stereo unspecified) the results were EP2 modulator -48 and PGE2 EP2 inh 4.
Screening Cc1cc2c(C(C)C)c(O)c(O)c(C=O)c2c(O)c1-c1c(C)cc2c(C(C)C)c(O)c(O)c(C=O)c2c1O returned EP2 modulator 7, Avidin bead fluor 7, GSH bead fluor 19, Efa HMGR inh 7 and PGE2 EP2 inh 47*!.
Screening CC(C)c1ncc(CN2C3CCC2CC(O)(c2ccc(F)cc2)C3)cn1 (stereo unspecified) returned EP2 modulator -30 and PGE2 EP2 inh 8.
Cc1ccc(C)c(-c2nc(C)sc2CC(=O)N2CCCCC2CN2CCCC2)c1 (stereo unspecified) was read as EP2 modulator -22 and PGE2 EP2 inh 9.
CCCCNC(=S)N1CCn2cccc2C1c1cccnc1 (stereo unspecified) was read as EP2 modulator -27, Avidin bead fluor 20, GSH bead fluor 12, Efa HMGR inh 11* and PGE2 EP2 inh 1.
`CCCCC[CH2][Hg][n+]1c[nH]c2nc(N)[nH]c(=S)c21` gave EP2 modulator -28 and PGE2 EP2 inh 100*.
For O=C1NC(=O)C(=Cc2ccc(-c3cc(Cl)ccc3[N+](=O)[O-])o2)C(=O)N1 the results were EP2 modulator -59, Avidin bead fluor 11, GSH bead fluor 14, Efa HMGR inh 2 and PGE2 EP2 inh 42*.
Screening CN(C)P(=NC(=S)c1cccn1C)(N(C)C)N(C)C returned EP2 modulator 13, Avidin bead fluor 58*, GSH bead fluor 27, Efa HMGR inh -2 and PGE2 EP2 inh 14.
O=C1C(Cl)=C(Cl)C(=O)C(Cl)=C1Cl was read as EP2 modulator -36 and PGE2 EP2 inh 109*.
Screening CCCc1ncc(CN2C3CCC2CC(O)(c2ccc(F)cc2)C3)cn1 (stereo unspecified) returned EP2 modulator -10 and PGE2 EP2 inh 2.
O=C(c1ccc(Br)cc1)C12CN3CN(CN(C3)C1)C2 was read as EP2 modulator 6, Avidin bead fluor 9, GSH bead fluor 14, Efa HMGR inh 3 and PGE2 EP2 inh 1.
Screening COc1ccc(C(F)(F)F)cc1N1C(=O)CC(=O)NC1=O returned EP2 modulator 2 and PGE2 EP2 inh 9.
For COc1ccc(C[C@@H]2c3cc(O)c(OC)cc3CCN2C)cc1O the results were EP2 modulator 17, Avidin bead fluor 11, GSH bead fluor 18, Efa HMGR inh 20* and PGE2 EP2 inh 10.
For CCc1ccc(C(=O)C23CN4CN(CN(C4)C2)C3)cc1 the results were EP2 modulator 5, Avidin bead fluor 5, GSH bead fluor 29, Efa HMGR inh 12* and PGE2 EP2 inh 6.
Screening Oc1c(Cl)c(Cl)c(Cl)c(Cl)c1Cl (tested in a mixture with another compound) returned EP2 modulator -21 and PGE2 EP2 inh 65*.
COc1c(C)cccc1CN1C2CCC1CC(O)(c1cccc(F)c1)C2 (stereo unspecified) was read as EP2 modulator -78 and PGE2 EP2 inh 12.
Screening CCCC(=O)NC(Oc1ccc(C(C)=O)cc1)C(Cl)(Cl)Cl (stereo unspecified) returned EP2 modulator -10, Avidin bead fluor 9, GSH bead fluor 12, Efa HMGR inh -7 and PGE2 EP2 inh 6.
For C[C@@H](O)CN(CCN(C[C@@H](C)O)C[C@@H](C)O)C[C@@H](C)O.O=[N+]([O-])O.[Cu] the results were EP2 modulator 14 and PGE2 EP2 inh 41*.
